{
  "source": "PubChem BioAssay AID743279",
  "about": "(National Center for Advancing Translational Sciences (NCATS), 2014)",
  "note": "The whole screen tested about 360,000 compounds, of which about 17,000 (4.7%) were called active. About 5% were inconclusive and are not listed. The entries come from a sample that favours actives as a whole. Values without a mark were called inactive. No stated cut-off is given here; in the data, active means activity change below about -50%; inconclusive means mostly about -30% to -49%; inactive means weaker than that. On the % scale 0 is the no-effect control and ±100 the full control effect.",
  "data": [
    {"test": "qHTS for Inhibitors of Inflammasome Signaling: IL-1-beta AlphaLISA Primary Screen", "conditions": "THP-1 LPS/ATP IL-1B secretion, 16 h; at 57.5 µM, active compounds read low", "how_it_was_run": "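Secreted IL-1B measured by AlphaLISA bead assay after 16 h compound exposure of THP-1 cells; compounds (final up to 57.5 uM) added 1 h before LPS (250 ng/mL) and ATP (1.25 mM) stimulation; lower signal means less secretion.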", "values": [
      {"smiles": "Cc1nc(-c2ccc(Cl)cc2)sc1C(=O)CBr", "activity change": "0%"},
      {"smiles": "CCOc1ccc(CCNC(=O)COC(=O)c2ccc(C)c(S(=O)(=O)N3CCOCC3)c2)cc1OCC", "activity change": "-2.62%"},
      {"smiles": "O=[N+]([O-])c1ccc(N/N=C/c2ccccc2)cc1", "activity change": "-59.6% (active)"},
      {"smiles": "CCNC(=O)C1CCCN(C(=O)c2cc(F)ccc2C)CC1", "note": "(centres undefined)", "activity change": "26.6%"},
      {"smiles": "Cn1c(N)cc(=O)n(C)c1=S", "activity change": "19%"},
      {"smiles": "Cc1cccc(C)c1NC(=O)CN1CCN(c2ccc(F)cc2)CC1", "activity change": "21.6%"},
      {"smiles": "COc1cccc(C(=O)OCC(=O)c2[nH]c(C)c(C(C)=O)c2C)c1", "activity change": "12.1%"},
      {"smiles": "CCN(CC)C(=O)c1sc(NC(=O)c2ccco2)c(C#N)c1C", "activity change": "-26.1%"},
      {"smiles": "COc1ccc(C(=O)CN2C(=O)NC3(CCc4ccccc43)C2=O)c(OC)c1", "note": "(centres undefined)", "activity change": "-22.2%"},
      {"smiles": "O=C(O)CC12CC3CC(C1)CC(n1ncc(NCc4ccc(F)cc4)c(Cl)c1=O)(C3)C2", "activity change": "-16%"},
      {"smiles": "O=C(Nc1ccc2c(c1)OCCO2)c1ccoc1", "activity change": "-12.9%"},
      {"smiles": "COc1cccc(-n2nc(C(=O)N3CCN(Cc4ccccc4)CC3)c3ccccc3c2=O)c1", "activity change": "-16.4%"},
      {"smiles": "c1ccc(-c2nnc(N3CCOCC3)c3ccccc23)cc1", "activity change": "-6.84%"},
      {"smiles": "Cc1cccc(NC(=O)CSc2nc3[nH]ncc3c(=O)[nH]2)c1", "activity change": "9.71%"},
      {"smiles": "COCc1ccc(C(=O)N2CCc3c([nH]c4ccccc34)C2c2ccccn2)s1", "note": "(centres undefined)", "activity change": "-55.4% (active)"},
      {"smiles": "C[C@H]1CN([C@@H](C)CO)C(=O)CCCn2nncc2CO[C@@H]1CN(C)S(=O)(=O)c1cccc(C#N)c1", "activity change": "22.7%"},
      {"smiles": "C=CCOc1ccc(/C=C2/C(=O)ON=C2C)cc1OCC", "activity change": "-98.7% (active)"},
      {"smiles": "COc1ccc(Cn2c(=O)oc3ccccc32)cc1", "activity change": "-4.96%"},
      {"smiles": "COC[C@@H]1NS(=O)(=O)c2ccc(Br)cc2O[C@H]1c1ccccc1", "activity change": "2.65%"},
      {"smiles": "Cn1c(CCNS(=O)(=O)c2ccc(F)cc2)nnc1SCc1cccnc1", "activity change": "22.3%"},
      {"smiles": "CN(Cc1ccccc1)C(=O)COc1ccccc1", "activity change": "-10.6%"},
      {"smiles": "CC(/C=N/NC(=O)c1cc(-c2ccc3ccccc3c2)n[nH]1)=C\\c1ccco1", "activity change": "-29.4%"},
      {"smiles": "CC(=O)COc1ccc2c(-c3ccccc3)cc(=O)oc2c1", "activity change": "-27.2%"},
      {"smiles": "Cc1cc(/C=C(/C#N)C(=O)Nc2ccc(Cl)cc2)c(C)n1-c1cccnc1", "activity change": "-3.14%"},
      {"smiles": "O=C(Nc1nnc(C2CC2)s1)c1ccccn1", "activity change": "12.6%"},
      {"smiles": "O=S(=O)(Nc1ccc(O)c2ccccc12)c1ccc(OC(F)(F)F)cc1", "activity change": "-70.3% (active)"},
      {"smiles": "CCOC(=O)C1(C)CCCN(C(=O)c2ccc(N(C)C)cc2)C1", "note": "(centres undefined)", "activity change": "9.68%"},
      {"smiles": "O=C(CNc1ccccc1N1CCCC1=O)Nc1cc(Cl)ccc1-n1cncn1", "activity change": "-19.4%"},
      {"smiles": "COCCCNC(=O)CSc1nc2ccc(N3CCOCC3)cc2c(=O)n1CCc1ccccc1", "activity change": "-8.48%"},
      {"smiles": "CCOC(=O)N1CCN(C(=O)C2CC(c3ccc(F)cc3)=NO2)CC1", "note": "(centres undefined)", "activity change": "-3.7%"},
      {"smiles": "CN(C(=O)CSc1nncc2ccccc12)C1CCCCC1", "activity change": "0%"},
      {"smiles": "COCCCNC(=O)c1ccc(-c2c(C)noc2C)c2ccoc12", "activity change": "46.4%"},
      {"smiles": "COC(=O)c1ccccc1Oc1c(F)c(F)nc(N2CCOCC2)c1F", "activity change": "5.09%"},
      {"smiles": "COc1ccc(-c2ccc3[nH]c4c(c3c2)CCN2C[C@H]3[C@H](C)ON(C)[C@H]3C[C@@H]42)cc1", "activity change": "-18.3%"},
      {"smiles": "CCOC(=O)[C@]12CCCC=C1N(Cc1ccc(Cl)cc1Cl)C(=O)[C@H](CC(=O)N1CCCCC1)C2", "activity change": "-12.7%"},
      {"smiles": "C/C(=N\\NC(=O)c1ccccc1F)c1ccccn1", "activity change": "-100% (active)"},
      {"smiles": "O=C(NC(Nc1nc2ccc([N+](=O)[O-])cc2s1)(C(F)(F)F)C(F)(F)F)c1ccccc1", "activity change": "-105% (active)"},
      {"smiles": "CC(=O)Nc1ccc(-c2csc(NC(=O)Nc3ccccc3)n2)cc1", "activity change": "-57.5% (active)"},
      {"smiles": "COc1ccccc1C(=O)Nc1ccc(NC(=O)c2ccco2)c(C)c1", "activity change": "-55.2% (active)"},
      {"smiles": "Cc1onc(-c2ccccc2Cl)c1C(=O)OCC(=O)c1ccccc1", "activity change": "-25.9%"},
      {"smiles": "C=C(C)COc1ccc(-c2nc(N)ncc2-c2ccccc2OC)c(O)c1", "activity change": "-26.4%"},
      {"smiles": "Cc1cc(C(=O)O)ccc1[N+](=O)[O-]", "activity change": "-16.6%"},
      {"smiles": "O=C(Oc1cccc(C(=S)N2CCOCC2)c1)c1cccc(Cl)c1", "activity change": "-5.21%"},
      {"smiles": "C/C(=N/NC(=O)CC(=O)N/N=C(\\C)c1ccc([N+](=O)[O-])cc1)c1ccc([N+](=O)[O-])cc1", "activity change": "26.9%"}
    ]}
  ]
}
